Compounds with a hit are over-represented: about 1.3% of the library has one in this group of screens.
IDH1 R132H inh: inhibitors of human mutant IDH1 R132H; O75874; IDH1-R132H enzyme, NADPH consumption, diaphorase/resazurin fluorescence; actives 0.093% (n = 390,000); Potency, µM (titrated, usually from 76.6 µM), without a hit: at the highest dose activity change, negative = inhibition, most hits filed as inhibitors; further: nearly all actives have a fitted effect of over 65% in size
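IDH1-R132H (0.5 ug/mL dispensed) in pH 7.5 Tris buffer was preincubated 30 min with compound, then given a substrate mix of 0.016 mM NADPH and 2 mM alpha-KG for 80 min at room temperature; remaining NADPH was read by diaphorase/resazurin fluorescence.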
GALK inhibitor: blocks human galactokinase activity; actives 0.007% (n = 270,000); Purified GALK, Kinase-Glo residual ATP luminescence; Potency, µM (top dose mostly 57.5 µM), inactives show at the highest dose activity change, negative = inhibition, most hits filed as inhibitors; AID 1868; P51570
Target sequence (P51570 whole entry, looked up): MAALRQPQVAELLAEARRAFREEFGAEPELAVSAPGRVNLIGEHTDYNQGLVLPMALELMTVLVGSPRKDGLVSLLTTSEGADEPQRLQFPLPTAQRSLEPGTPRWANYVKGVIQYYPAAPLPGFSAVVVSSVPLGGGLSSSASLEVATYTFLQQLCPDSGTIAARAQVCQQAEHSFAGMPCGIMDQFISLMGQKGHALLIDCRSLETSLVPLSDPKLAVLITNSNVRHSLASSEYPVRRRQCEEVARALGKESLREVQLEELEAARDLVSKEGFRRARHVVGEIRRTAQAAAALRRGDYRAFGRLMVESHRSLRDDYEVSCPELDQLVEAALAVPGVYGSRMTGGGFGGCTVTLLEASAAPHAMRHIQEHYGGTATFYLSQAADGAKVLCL
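Galactose (100 uM) and ATP (35 uM) were turned over by 5 nM GALK for 1 h at RT. Kinase-Glo Plus then converted the remaining ATP into a luminescent signal.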
TrxR1 substrate: substrates of rat thioredoxin reductase 1. O89049. purified TrxR1 substrate turnover, NADPH consumption readout. Potency, µM (doses to about 114 µM), inactives show at the top dose activity change, negative = substrate turnover. actives 0.01% (n = 390,000). AID 588456; further: nearly all actives have a fitted effect of over 50% in size
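Rat TrxR1, dispensed at 90 nM, was prereduced with 400 uM NADPH (final) for 5 min at ~22 deg C, then incubated with compound 15 min before 400 uM selenite. A first-read NADPH fluorescence drop versus no-compound background flagged substrates.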
TrxR1 inh: rat TrxR1 inhibition; O89049; actives 1% (n = 390,000); Potency, µM (series often up to 114 µM), inactives show top-dose activity change, negative = inhibition, usual class: inhibitors; recombinant rTrxR1, NADPH fluorescence consumption, selenite substrate; further: nearly all actives have a fitted effect of over 65% in size
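Rat TrxR1 (90 nM in the dispensed reagent) was pre-reduced with 400 uM NADPH for 5 min at room temperature, then incubated with compound for 15 min. After 400 uM selenite was added, NADPH fluorescence (Ex 340/Em 450 nm) was followed for 8 min.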
PKM2 activator: PKM2 (human) enzyme activation; P14618; purified PKM2, Kinase-Glo ATP luminescence, activation; response scale: 0% is enzyme alone, no compound; Potency, µM (series often up to 57.5 µM), inactives show at the highest dose activation, hits mostly activators; actives 0.34% (n = 260,000); further: nearly all actives have a fitted effect of over 55% in size
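Purified hPK-M2 (>95%) run at intermediate activity with 0.1 mM ADP and 0.5 mM PEP in 50 mM imidazole pH 7.2, KCl, MgCl2; 1 h room temperature. ATP formed read by Kinase-Glo luminescence; normalized to uninhibited and no-enzyme controls.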
Anesthetic bind: binds horse apoferritin like a general anesthetic; Potency, µM (series often up to 77.5 µM), for the others: at the highest dose activity change, negative = displacement, most hits filed as inhibitors; P02791; actives 0.074% (n = 350,000); apoferritin/1-aminoanthracene competitive binding, fluorescence; AID 485281; further: nearly all actives have a fitted effect of over 20% in size
Target sequence (P02791 2-175 limits assumed): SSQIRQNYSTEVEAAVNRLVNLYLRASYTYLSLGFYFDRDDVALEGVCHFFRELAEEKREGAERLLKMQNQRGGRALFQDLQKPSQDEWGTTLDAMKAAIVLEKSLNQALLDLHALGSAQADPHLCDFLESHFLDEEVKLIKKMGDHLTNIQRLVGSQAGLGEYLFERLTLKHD
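Concentration-response curves derived by four-parameter Hill fitting of normalized fluorescence, where compounds displaced 1-AMA from 10 uM horse apoferritin following a brief 10 min room-temperature incubation; propofol titration acted as positive control.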
An asterisk follows results filed as active; [ ] = remark or other dose. The call rests on the fitted dose curve; in most records, active means well fitted curve in the direction sought with a large enough effect; inconclusive means small, poorly fitted or top-dose-only effect, or another doubt; inactive means no such curve, though single readings can be large; an effect the other way counts as inactive or inconclusive. On the % scale 0 is the no-effect control and ±100 the full control effect; potency means the concentration at half of the fitted maximal effect.

CCCc1nn2c(=O)cc(COC(=O)c3ccccc3NC(=O)COc3ccccc3F)nc2s1 was read as IDH1 R132H inh 15.6%, TrxR1 substrate 2.9%[57.1 µM], TrxR1 inh 6.9%[57.1 µM] and Anesthetic bind -1.7%.
`Cc1[nH]c2ccccc2c1C(c1ccccn1)c1c(C)[nH]c2ccccc12` gave IDH1 R132H inh 6.3%, GALK inhibitor 0.9%, TrxR1 substrate -2.4%, TrxR1 inh 39.8µM*, PKM2 activator 22.1% and Anesthetic bind -7.0%.
CCOc1ccccc1NC(=O)c1ccc(C(=O)Nc2ccccc2OCC)cc1 was read as IDH1 R132H inh -10.4%, TrxR1 substrate -1.1%, TrxR1 inh -16.4% and Anesthetic bind -3.1%.
Screening CCC(=O)C1=C(c2ccc(F)cc2)N(C(=O)CC)n2cnnc2S1 returned IDH1 R132H inh inconclusive, TrxR1 substrate 7.4%[57.1 µM], TrxR1 inh -24.0%[57.1 µM] and Anesthetic bind -3.6%.
For CC(=O)N1CCc2c(sc3nc(SCC(C)C)n(-c4ccc(C)c(Cl)c4)c(=O)c23)C1 the results were IDH1 R132H inh inconclusive, TrxR1 substrate 11.7%[2.29 µM], TrxR1 inh 24.1%[2.29 µM] and Anesthetic bind inconclusive.
Screening O=C(CN1CCN(C(=O)c2ccco2)CC1)NCc1ccc(Cl)cc1 returned IDH1 R132H inh 1.4%, GALK inhibitor -2.4%, TrxR1 substrate 10.0%, TrxR1 inh 14.1µM*, PKM2 activator 2.1% and Anesthetic bind -5.4%.
For COc1ccccc1CN(Cc1cc2cc3c(cc2[nH]c1=O)OCCO3)Cc1nnnn1Cc1ccco1 the results were IDH1 R132H inh -14.7%, GALK inhibitor -0.1%, TrxR1 substrate 43.7%, TrxR1 inh 5.62µM*, PKM2 activator 20µM* and Anesthetic bind 71.7%.
`COc1cccc(N2C(=O)CSC23C(=O)N(Cc2ccccc2)c2ccccc23)c1` (configuration not stated) gave IDH1 R132H inh -12.5%, TrxR1 substrate 0.1%, TrxR1 inh 22.2% and Anesthetic bind inconclusive.
`CCCCn1c(SCC(=O)Nc2cc(C)on2)nc2c1c(=O)n(C)c(=O)n2C` gave IDH1 R132H inh -1.8%, GALK inhibitor 2.3%, TrxR1 substrate 1.5%, TrxR1 inh 11.3%, PKM2 activator 20µM* and Anesthetic bind -13.2%.
Screening Cn1c(N)c(C#N)c2c(c1=S)CSC(C)(C)C2 returned IDH1 R132H inh 3.0%, GALK inhibitor 3.8%, TrxR1 substrate -13.1%, TrxR1 inh inconclusive, PKM2 activator -0.1% and Anesthetic bind -17.9%.
For CCOC(=O)N1CC=C2C(C#N)=C(N)C(C#N)(C#N)[C@H](c3ccsc3)[C@H]2C1 the results were IDH1 R132H inh 41.4µM*, GALK inhibitor 2.9%, TrxR1 substrate 9.7%, TrxR1 inh inconclusive, PKM2 activator -4.2% and Anesthetic bind -6.5%.
`COc1ccccc1C1(CC(=O)O)CCOC(C(C)C)C1` (configuration not stated) gave IDH1 R132H inh 6.3%, GALK inhibitor -0.9%, TrxR1 substrate 8.2%[57.1 µM], TrxR1 inh 19.1%, PKM2 activator 2.2% and Anesthetic bind 0.9%.
For Cc1ccc2c(c1)C(=O)C(=O)N2Cc1ccc(OCCC(C)C)cc1 the results were IDH1 R132H inh -10.0%, TrxR1 substrate 4.1%, TrxR1 inh 11.9% and Anesthetic bind 7.2%.
For O=c1cc(-c2ccc(O)cc2)oc2c(O)c(O)c(O)c(O)c12 the results were IDH1 R132H inh inconclusive, TrxR1 substrate -15.0%, TrxR1 inh 15.8µM*, PKM2 activator -46.3% and Anesthetic bind -5.7%.
Screening O=C(O)C1C2CCC(O2)C1C(=O)Nc1cnn(Cc2ccccc2)c1 (configuration not stated) returned IDH1 R132H inh -0.1%, GALK inhibitor -1.9%, TrxR1 substrate 14.4%[57.1 µM], TrxR1 inh 15.1%, PKM2 activator 1.3% and Anesthetic bind -8.7%.
For c1coc(-c2nc(-c3ccco3)c(-c3ccco3)nc2-c2ccco2)c1 the results were IDH1 R132H inh -0.1%, GALK inhibitor -1.4%, TrxR1 substrate 8.7%[57.1 µM], TrxR1 inh 2.82µM*, PKM2 activator inconclusive and Anesthetic bind -13.8%.
Screening COc1ccc(S(=O)(=O)NCCSC(C)(C)C)c(Cl)c1Cl returned IDH1 R132H inh 4.5%, GALK inhibitor 1.2%, TrxR1 substrate -2.5%, TrxR1 inh 9.7%, PKM2 activator 5.7% and Anesthetic bind 15.8µM*.
For COC(=O)c1c(C)sc(-c2c(-c3ccc4c(c3)OCCO4)[nH]c3c2c(=O)[nH]c(=O)n3C)c1O the results were IDH1 R132H inh -0.5%, TrxR1 substrate -7.4%, TrxR1 inh -5.7% and Anesthetic bind -8.7%.
For CCC(C)(C)NC(=O)c1ccc(Sc2nncn2C)c([N+](=O)[O-])c1 the results were IDH1 R132H inh 6.8%, GALK inhibitor 0.3%, TrxR1 substrate -22.4%[57.1 µM], TrxR1 inh 3.1%[57.1 µM], PKM2 activator -1.3% and Anesthetic bind -1.7%.
For C=CCNC(=O)c1ccc(-c2cccc([N+](=O)[O-])c2)o1 the results were IDH1 R132H inh 9.2%, GALK inhibitor -1.1%, TrxR1 substrate -10.7%[57.1 µM], TrxR1 inh -1.1%[57.1 µM], PKM2 activator 0.5% and Anesthetic bind -7.7%.
For COC(=O)C1=C(C)N(Cc2ccc(OC)cc2)C(=O)/C1=C\c1ccco1 the results were IDH1 R132H inh 8.1%, GALK inhibitor 6.9%, TrxR1 substrate -7.6%, TrxR1 inh 35.5µM*, PKM2 activator 4.5% and Anesthetic bind -13.8%.
Screening CSC1=NSC2=NC(=O)/C(=C\c3coc4ccccc4c3=O)C(=N)N12 returned IDH1 R132H inh 0.4%, TrxR1 substrate -15.1%, TrxR1 inh inconclusive, PKM2 activator 15.8% and Anesthetic bind 37.1%.
`CN1CCN(C(=O)/C=C/c2ccc([N+](=O)[O-])o2)CC1` gave IDH1 R132H inh -12.5%, GALK inhibitor 6.2%, TrxR1 substrate 1.1%[2.29 µM], TrxR1 inh inconclusive, PKM2 activator 1.0% and Anesthetic bind 1.4%.
For CC(C)c1c(O)c(-c2cc3c(c(C(C)C)c2O)CCC2C(C)(C)CCC[C@@]32C)cc2c1CCC1C(C)(C)CCC[C@@]21C (some centres not stated) the results were Anesthetic bind 4.9%.
Screening Cc1ccc2sc(N(CCCN(C)C)C(=O)CCS(=O)(=O)c3ccccc3)nc2c1C returned IDH1 R132H inh 8.4%, GALK inhibitor -2.9%, TrxR1 substrate 2.5%, TrxR1 inh 17.8µM*, PKM2 activator -1.2%[0.46 µM] and Anesthetic bind -15.1%.
For CCOC(=O)c1c(C)n(C(=O)c2ccco2)c(=O)n1C(=O)c1ccco1 the results were IDH1 R132H inh -1.4%, GALK inhibitor 2.8%, TrxR1 substrate -3.9%, TrxR1 inh 39.8µM*, PKM2 activator -1.1% and Anesthetic bind -6.9%.
Screening O=[N+]([O-])c1cc(Cl)cc(/C=N/NC(=S)Nc2ccc(S(=O)(=O)N3CCOCC3)cc2)c1O returned IDH1 R132H inh inconclusive, GALK inhibitor -5.7%, TrxR1 substrate -7.2%, TrxR1 inh 79.4µM*, PKM2 activator -12.2% and Anesthetic bind inconclusive.

Assay outcomes (PubChem)
